Test results as given in PubChem BioAssay (NCATS).
Several values for one entry are separate records, joined by “and”; a condition that tells them apart may be missing. Equal entries are not always repeated. Results filed as inconclusive are left out. Activity calls are given as the source filed them. Unless noted, the call rests on the fitted dose curve; in most records, active means well fitted curve in the direction sought with a large enough effect; inconclusive means small, poorly fitted or top-dose-only effect, or another doubt; inactive means no such curve, though single readings can be large; an effect the other way counts as inactive or inconclusive.

Tests used:
[1] = NCATS anti-infectives library activity on HEK293 viability as a counter-qHTS vs the C. elegans viability qHTS (AID 1745854);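 further: HEK293 cells exposed to compounds for 24 hr before the viability read; on the % scale 0 is the no-effect control and ±100 the full control effect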
In short: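 Compound titrations (final up to 41.7 uM) were incubated with HEK293 cells for 24 hr at 37C under 5% CO2. Viable cells were quantified with CellTiter-Glo after 10 min at ambient temperature.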

[2] = biological target: Phospholipid hydroperoxide glutathione peroxidase GPX4 (Homo sapiens) (UniProt P36969); assay: Primary qHTS Assay for Inhibitors of Recombinant Selenoprotein Glutathione Peroxidase 4 (GPX4) (AID 1845192); further: nearly all actives have a fitted effect of over 65% in size; further: potency means the concentration at half of the fitted maximal effect; on activity change, negative = inhibition: series mostly up to about 50 µM; on the % scale 0 is the no-effect control and ±100 the full control effect
In short: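 qHTS, GR-coupled: GPX4 200 nM + cpd 30 min RT → GSH 1 mM, NADPH 0.5 mM, GR 100 nM → CHP 0.5 mM start; fluor 340/450 at t0 and t15 min; no-enzyme wells as control.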

[3] = Quantitative High-Throughput drug screen in 47 multiple myeloma cell lines against the NCATS MIPE library collection: FR4_PLB cell viability assay (AID 1918924; further: nearly all actives have a fitted effect of over 35% in size)
In short: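 Relative luminescence from CellTiter-Glo served as the viability signal, referenced to DMSO-treated (100%) and cell-free medium (0%) controls. Treatment lasted 48 hours at 37C with 500 cells per well.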

[4] = Quantitative High-Throughput drug screen in 47 multiple myeloma cell lines against the NCATS MIPE library collection: Delta47_JCRB cell viability assay (AID 1918925; further: nearly all actives have a fitted effect of over 45% in size; further: potency means the concentration at half of the fitted maximal effect)
In short: (§1)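 We plated 500 myeloma cells per well, pinned in MIPE 4.0 compounds, and incubated for 48 hours at 37C. ATP was then quantified with CellTiter-Glo, with DMSO and media-only wells defining 100% and 0%.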

[5] = Quantitative High-Throughput drug screen in 47 multiple myeloma cell lines against the NCATS MIPE library collection: EJM_DSMZ cell viability assay (AID 1918926; further: nearly all actives have a fitted effect of over 30% in size; further: potency means the concentration at half of the fitted maximal effect)
In short: as §1

[6] = biological target: Phenylethanolamine N-methyltransferase (Homo sapiens) (UniProt P11086); assay: Confirmatory Screen for Target Class Profiling of Small Molecule Inhibitors of Methyltransferases (AID 1745852); settings: MTase-Glo luminescence, SAH detection, recombinant enzyme; measured here: PNMT max response; stronger effect = lower value
[7] = biological target: Metallo-beta-lactamase type 2 (Klebsiella pneumoniae) (UniProt C7C422); assay: qHTS to identify inhibitors of the New Delhi Metallo-beta-lactamase (NDM): assay validation screen against the NCATS LOPAC Collection (AID 1794843); further: series mostly up to about 38 µM; on the % scale 0 is the no-effect control and ±100 the full control effect
In short: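 Absorbance at 485 nm from nitrocefin turnover (50 uM solution added), read at plateau, gives the read-out. Compounds in DMSO were incubated first with 2 nM final NDM-1 in pH 7.0 HEPES buffer containing 1 uM ZnSO4 and 0.01% Tween20.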

[8] = biological target: Luciferin 4-monooxygenase (Photinus pyralis) (UniProt P08659); assay: Primary firefly luciferase (FLuc) qHTS assay for identification of artifact compounds. (AID 1845220); further: nearly all actives have a fitted effect of over 60% in size;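 on activity change, negative = inhibition: series mostly up to about 54 µM; plate controls were DMSO vehicle for no effect and no enzyme for full effect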
In short: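 Reaction readout was CCD-imaged luminescence, taken 5 min after adding 10 nM purified firefly enzyme to compound-treated wells holding 10 uM luciferin and ATP in pH 7.6 buffer.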

[9] = Primary fluorescence-based thiol-reactive (MSTI) qHTS assay for identification of artifact compounds. (AID 1845221);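 further: series mostly up to about 54 µM; thiol-reactive compounds lower the probe fluorescence signal; nearly all actives have a fitted effect of over 65% in size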
In short: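 Probe: MSTI 4 uM, PBS pH 7.4, 2% DMSO. Incubation 1 h, RT, light-protected. Readout fluorescence 525/598 nm.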

[10] = test system: Nanoluciferase (engineered Oplophorus gracilirostris luciferase); assay: Primary Nanoluciferase (NLuc) qHTS assay for identification of artifact compounds. (AID 1845222);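 further: NLuc secreted into diluted conditioned medium of S16 cells; series mostly up to about 54 µM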
In short: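 Concentration-response data were obtained by luminescence after 5 min with Nano-Glo substrate at 1:100. The enzyme was diluted S16 NLuc-expressing cell medium, preincubated with compound for 15 min at RT. Curves were fitted with a 4-parameter Hill model.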

[11] = Primary redox qHTS assay for identification of artifact compounds. (AID 1845223)
In short: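 Redox-cycling detection via DTT (250 uM final) oxidation coupled to Amplex Red (25 uM)/HRP (250 mU/mL) in HBSS. 15 min preincubation plus 30 min after DTT, room temperature. Ex/Em 525/598 nm; 4-parameter Hill fit against DMSO and 10 uM DA3003.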

[12] = Quantitative High-Throughput drug screen in 47 multiple myeloma cell lines against the NCATS MIPE library collection: AMO1_DSMZ cell viability assay (AID 1918927; further: nearly all actives have a fitted effect of over 30% in size; further: potency means the concentration at half of the fitted maximal effect)
In short: as §1

[13] = Quantitative High-Throughput drug screen in 47 multiple myeloma cell lines against the NCATS MIPE library collection: ARP1_JJKsccF8 cell viability assay (AID 1918928; further: nearly all actives have a fitted effect of over 40% in size; further: potency means the concentration at half of the fitted maximal effect)
In short: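 CellTiter-Glo luminescence after 48 h exposure gives viability, scaled between DMSO-only (100%) and media-only (0%) controls. Library compounds are pinned onto 500 myeloma cells per well, incubated at 37C with 5% CO2.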

[14] = biological target: Glutathione peroxidase 1 (Homo sapiens) (UniProt P07203); assay: Primary qHTS Assay for Inhibitors of Recombinant Selenoprotein Glutathione Peroxidase 1 (GPX1) (AID 1845191); further: nearly all actives have a fitted effect of over 65% in size; on activity, negative = inhibition: on the % scale 0 is the no-effect control and ±100 the full control effect
In short: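 GPX1 10 nM, GR 100 nM, GSH 1 mM, NADPH 0.5 mM, CHP 0.5 mM (final). 30-min cpd preincubation, RT. Ex340/Em450 read t=0, t=15 min.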

[15] = Viability counterscreen for antagonist of constitutive androstane receptor (CAR) against the NCATS DSHEA and TCM libraries (AID 1794837);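 further: compound exposure lasted 24 h before viability reading; 0% is about no effect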
In short: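 Viability was measured by CellTiter-Fluor fluorescence (405/540 nm, 1 hr) in HepG2-CYP2B6-hCAR cells. Cells were co-treated 24 hr with 48 uM CITCO (final), antagonist mode, and test substances.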

[16] = Viability counterscreen for agonist of constitutive androstane receptor (CAR) against the NCATS DSHEA and TCM libraries (AID 1794838);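 further: cells exposed to compound for 24 h; 0% is about no effect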
In short: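 Cell viability, from CellTiter-Fluor fluorescence (405/540 nm), was scored after a 24 h, 37C exposure of HepG2 cells carrying CYP2B6 reporter and hCAR to test substances in presence of 0.75 uM PK11195.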

[17] = biological target: Nuclear receptor subfamily 1 group I member 3 (Homo sapiens) (UniProt Q14994); assay: Primary qHTS for agonist of constitutive androstane receptor (CAR) against the NCATS DSHEA and TCM libraries (AID 1794839);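 further: HepG2 cells expressing human CAR with a CYP2B6 reporter plus PK11195 antagonist; luciferase reporter luminescence read with ONE-Glo; 0% is about no effect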
In short: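 Agonist mode in presence of hCAR antagonist PK11195 (0.75 µM final): test substances, 24 h, 37 °C, on HepG2-CYP2B6-hCAR cells. Same-well readouts: fluorescence viability, then ONE-Glo luminescence; CITCO as reference agonist.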

[18] = HepG2 viability counterscreen (readout 2: ATP content) against the NCATS DSHEA and TCM libraries (AID 1794840);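 further: HepG2 cells exposed to substances for about 24 h; 0% is about no effect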
In short: (§2)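 Readout 1: cellular protease activity, GF-AFC substrate (25 uM final, 30 min, fluorescence 380/510 nm). Readout 2: ATP content by CellTiter-Glo luminescence after 30 min at RT. Both follow ~24 h exposure of HepG2 cells (1,000/well) to substances.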

[19] = HepG2 viability counterscreen (readout 1: protease activity) against the NCATS DSHEA and TCM libraries (AID 1794841);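 further: cells exposed to compounds for about 24 h before the protease read; 0% is about no effect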
In short: as §2

[20] = NCATS anti-infectives library activity on the primary C. elegans qHTS viability assay (AID 1745855; calls by dose curve)
In short: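 Titration-based screen in worms: eggs hatched overnight in M9, L1 larvae fed TOP10 capsules in S medium with compound, incubated 21 °C for 7 days; fluorescent objects gated by size and intensity at days 0, 3 and 7.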

Chain of Phenylethanolamine N-methyltransferase (Homo sapiens) (P11086 whole entry, looked up): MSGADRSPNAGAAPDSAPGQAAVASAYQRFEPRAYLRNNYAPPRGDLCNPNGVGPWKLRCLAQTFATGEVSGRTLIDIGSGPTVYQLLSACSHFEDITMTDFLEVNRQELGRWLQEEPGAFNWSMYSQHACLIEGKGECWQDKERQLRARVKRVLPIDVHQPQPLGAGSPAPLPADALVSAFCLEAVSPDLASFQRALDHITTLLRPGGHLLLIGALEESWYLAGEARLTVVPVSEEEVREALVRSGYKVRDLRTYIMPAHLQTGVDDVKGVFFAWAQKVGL
Chain of Phospholipid hydroperoxide glutathione peroxidase GPX4 (Homo sapiens) (P36969 whole entry, looked up): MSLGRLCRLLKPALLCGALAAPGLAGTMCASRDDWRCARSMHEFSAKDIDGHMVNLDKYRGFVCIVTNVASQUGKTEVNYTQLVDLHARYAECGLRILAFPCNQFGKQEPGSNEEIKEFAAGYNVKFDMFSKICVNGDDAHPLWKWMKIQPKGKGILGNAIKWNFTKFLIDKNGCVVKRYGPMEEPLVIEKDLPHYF
Chain of Metallo-beta-lactamase type 2 (Klebsiella pneumoniae) (C7C422 whole entry, looked up): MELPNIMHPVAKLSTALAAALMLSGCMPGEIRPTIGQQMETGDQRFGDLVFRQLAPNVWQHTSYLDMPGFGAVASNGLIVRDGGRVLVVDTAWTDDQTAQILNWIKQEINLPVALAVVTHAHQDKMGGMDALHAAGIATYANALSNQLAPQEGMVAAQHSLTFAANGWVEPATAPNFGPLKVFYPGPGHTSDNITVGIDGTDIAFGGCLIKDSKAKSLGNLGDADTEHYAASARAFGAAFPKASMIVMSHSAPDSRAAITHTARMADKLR
Chain of Glutathione peroxidase 1 (Homo sapiens) (P07203 whole entry, looked up): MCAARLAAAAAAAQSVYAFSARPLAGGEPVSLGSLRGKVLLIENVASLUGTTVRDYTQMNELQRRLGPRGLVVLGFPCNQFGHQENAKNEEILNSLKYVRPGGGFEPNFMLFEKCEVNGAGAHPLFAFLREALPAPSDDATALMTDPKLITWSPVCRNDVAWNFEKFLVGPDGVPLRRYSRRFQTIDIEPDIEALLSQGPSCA
Chain of Nuclear receptor subfamily 1 group I member 3 (Homo sapiens) (Q14994 whole entry, looked up): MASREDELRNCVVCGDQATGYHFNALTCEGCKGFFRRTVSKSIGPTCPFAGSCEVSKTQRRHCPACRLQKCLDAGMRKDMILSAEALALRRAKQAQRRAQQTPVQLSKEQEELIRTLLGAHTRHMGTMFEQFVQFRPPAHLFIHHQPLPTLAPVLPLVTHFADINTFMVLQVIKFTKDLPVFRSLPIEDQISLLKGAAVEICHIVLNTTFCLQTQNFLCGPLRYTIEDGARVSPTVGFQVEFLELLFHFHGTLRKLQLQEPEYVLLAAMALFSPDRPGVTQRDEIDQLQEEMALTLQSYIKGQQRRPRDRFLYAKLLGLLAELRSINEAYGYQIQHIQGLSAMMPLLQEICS

NC(=O)c1ccc(I)c([N+](=O)[O-])c1
inactive: outcome [1] | Potency [2] | Potency [3] | Potency [5]
active: Potency [4] 18.7 µM

CCN(CC)CCCC(C)Nc1ccnc2cc(Cl)ccc12 (centres undefined)
inactive: outcome [7] | Potency [2] | activity change, negative = inhibition [8] -3.19% [at 11.6 µM] | activity change, negative = thiol reactive [9] -0.305% [at 11.5 µM] | activity, negative = inhibition [10] 2.98% [at 11.6 µM] | redox activity (% of DA3003) [11] -9.33% [at 11.5 µM] | Potency [3] | Potency [4] | Potency [5]
0.752%: activity [6]
active: Potency [12] 0.187 µM

CCc1cncnc1N1CCN(Cc2nc3ccc(C(F)(F)F)cc3[nH]2)CC1
-14.9%: activity [6]
inactive: outcome [7] | Potency [2] | Potency [8] | Potency [9] | outcome [10] | outcome [11]
active: Potency [4] 13.2 µM | Potency [12] 6.62 µM

CCCc1nc2c(C)cc(-c3nc4ccccc4n3C)cc2n1Cc1ccc(-c2ccccc2C(=O)O)cc1
inactive: outcome [1] | Potency [2] | Potency [4] | Potency [5] | Potency [12] | Potency [13]

Oc1ccc(C2CNCCc3c2cc(O)c(O)c3Cl)cc1 (centres undefined)
inactive: outcome [7] | Potency [14] | Potency [2] | Potency [3] | Potency [4] | Potency [5] | Potency [12]
-4.58%: activity [6]

CNCc1ccc(-c2[nH]c3cc(F)cc4c3c2CCNC4=O)cc1
inactive: outcome [1] | Potency [8] | Potency [9] | outcome [10] | outcome [11] | Potency [3] | Potency [4] | Potency [5]
-15.2%: activity [6]
active: Potency [2] 11.4 µM and 12.8 µM and 15.8 µM | Potency [12] 8.33 µM

COc1cc2c(cc1OC)CN(CCc1ccc(NC(=O)c3cccc4c(=O)c5cccc(OC)c5[nH]c34)cc1)CC2
-10.7%: activity [6]
inactive: outcome [1] | Potency [14] | Potency [2] | Potency [8] | Potency [9] | outcome [10] | Potency [4] | Potency [13]

Cc1cnc(NC(=O)C2=C(O)c3ccccc3S(=O)(=O)N2C)s1
inactive: outcome [1] | outcome [7] | Potency [2] | Potency [4] | Potency [5] | Potency [12] | Potency [13]

NC(=O)c1cnccn1
inactive: outcome [15] | outcome [16] | outcome [17] | outcome [18] | outcome [19] | outcome [7] | Potency [14] | Potency [2] | Potency [3] | Potency [4] | Potency [5] | Potency [12] | Potency [13]

NCCc1ccc(O)c(O)c1
inactive: outcome [7] | Potency [14] | Potency [2]

CCCS(=O)(=O)Nc1ccc(F)c(C(=O)c2c[nH]c3ncc(-c4ccc(Cl)cc4)cc23)c1F
-12.4%: activity [6]
active: Potency [4] 8.33 µM
inactive: Potency [14] | Potency [2] | Potency [8] | Potency [9] | outcome [10] | outcome [11]

CCCC(CCC)C(=O)O
inactive: outcome [1] | outcome [7] | Potency [14] | Potency [2] | Potency [3] | Potency [5] | Potency [12] | Potency [13]

CC(=O)Oc1ccccc1C(=O)O
active: Potency [5] 8.33 µM
inactive: outcome [1] | outcome [7] | Potency [14] | Potency [2] | Potency [3]

Nc1nc2[nH]cc(CCc3ccc(C(=O)N[C@@H](CCC(=O)O)C(=O)O)cc3)c2c(=O)[nH]1
active: Potency [12] 0.526 µM | Potency [13] 0.418 µM
inactive: outcome [1] | Potency [14] | Potency [2] | Potency [4] | Potency [5]

CO[C@@H]1[C@H](N(C)C(=O)c2ccccc2)C[C@H]2O[C@]1(C)n1c3ccccc3c3c4c(c5c6ccccc6n2c5c31)C(=O)NC4
inactive: Potency [20] | Potency [14] | Potency [3]
active: Potency [4] 1.05 µM | Potency [12] 0.833 µM

COc1cc(Nc2ncc3c(n2)-c2ccc(Cl)cc2C(c2c(F)cccc2OC)=NC3)ccc1C(=O)O
inactive: Potency [14] | Potency [2] | Potency [8] | Potency [9] | outcome [10] | outcome [11] | Potency [3] | Potency [5]
2.42%: activity [6]

CCCCCCCc1ccc(CCc2cccc(O)c2C(=O)O)cc1
active: Potency [2] 20.2 µM
inactive: Potency [14] | Potency [3] | Potency [5] | Potency [12]
1.23%: activity [6]

Cc1cnc(Nc2ccc(OCCN3CCCC3)cc2)nc1Nc1cccc(S(=O)(=O)NC(C)(C)C)c1
active: Potency [12] 0.418 µM
inactive: Potency [14] | Potency [2] | Potency [8] | outcome [10] | Potency [3]
-8.53%: activity [6]

Nc1nc2c(ncn2COCCO)c(=O)[nH]1
inactive: outcome [1] | outcome [7] | Potency [14] | Potency [2] | Potency [3] | Potency [5] | Potency [13]

OC[C@H](Cc1ccccc1)Nc1nc(Oc2ccc3c(c2)CCC3)nc2c1ncn2Cc1ccc(-c2ccccc2)cc1
inactive: Potency [14] | Potency [2] | Potency [3] | Potency [5]
-16%: activity [6]

CS(=O)(=O)c1cccc(CNc2nc(Nc3ccc4c(c3)CCC(=O)N4)ncc2C(F)(F)F)c1
inactive: outcome [7] | Potency [2] | Potency [8] | Potency [9] | outcome [10]
active: Potency [4] 18.7 µM | Potency [5] 23.5 µM | Potency [12] 9.35 µM
-7.63% and -9.92%: activity [6]

Cc1ccccc1C(OCCN(C)C)c1ccccc1 (centres undefined)
-1.88%: activity [6]
inactive: outcome [7] | Potency [2] | Potency [3] | Potency [5] | Potency [12] | Potency [13]

O=C(c1cc(Cc2n[nH]c(=O)c3ccccc23)ccc1F)N1CCN(C(=O)C2CC2)CC1
inactive: outcome [1] | Potency [14] | Potency [2] | Potency [8] | Potency [9] | outcome [10] | outcome [11] | Potency [3]
